In all, about 310,000 compounds went through this assay and about 17,000 (5.5%) were called active. About 11% were inconclusive and are not listed. The entries come from a sample that favours actives as a whole. Values without a mark were called inactive. Calls come from the whole dose curve; as a rule, active = well fitted inhibition curve with a large enough effect; inconclusive = small, poorly fitted or top-dose-only effect, or effect the other way; inactive = no such curve, though single readings can be large or run the other way.
% is set by controls: 0 for no effect and ±100 for the full control effect; potency is the fitted concentration of half-maximal effect.

The target in this test is Nuclear receptor ROR-gamma (Mus musculus) (UniProt P51450). As to the kind of experiment: qHTS for inhibitors of ROR gamma transcriptional activity. Note: nearly all actives have a fitted effect of over 60% in size. The settings on record: Drosophila S2 Gal4-RORgamma UAS-luciferase reporter, 20 h; series mostly up to 53.6 µM; activity change, negative = inhibition: at the top concentration. Put shortly: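 Read-out: Photinus luciferase luminescence; inhibitors lower reporter signal. Insect Schneider cells with Gal4-ROR gamma fusion under metallothionein promoter, UAS reporter; 700 uM final copper sulfate induction, 20 hr, ambient temperature.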
Sequence of Nuclear receptor ROR-gamma (Mus musculus) (P51450 whole entry, looked up, the tested form may be a part): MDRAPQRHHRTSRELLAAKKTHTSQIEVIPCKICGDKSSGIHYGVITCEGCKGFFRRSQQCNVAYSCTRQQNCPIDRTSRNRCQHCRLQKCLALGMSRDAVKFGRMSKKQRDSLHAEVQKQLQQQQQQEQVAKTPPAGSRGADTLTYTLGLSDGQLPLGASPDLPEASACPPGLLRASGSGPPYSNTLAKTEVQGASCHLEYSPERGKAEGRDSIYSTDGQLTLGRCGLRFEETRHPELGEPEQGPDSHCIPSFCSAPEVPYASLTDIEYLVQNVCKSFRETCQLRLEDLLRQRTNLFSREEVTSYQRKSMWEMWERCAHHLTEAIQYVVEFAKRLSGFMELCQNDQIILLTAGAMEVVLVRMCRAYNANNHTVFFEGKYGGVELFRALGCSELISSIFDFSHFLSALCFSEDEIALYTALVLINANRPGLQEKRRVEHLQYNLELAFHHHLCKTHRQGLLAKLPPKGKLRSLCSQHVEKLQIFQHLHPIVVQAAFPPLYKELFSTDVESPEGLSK
A general note: In qHTS, concentration-response curves come from the screen itself.
Regarding `COc1cc(NC(=O)CSc2ccc(-c3cccnc3)nn2)cc(OC)c1`, the “activity change, negative = inhibition” value was 13.3%. Same read-out and setting: then `COc1ccc(NC(=O)CN2C(=O)COc3ccc(S(=O)(=O)N4CCOCC4)cc32)cc1`, with 0.317%. The same measure, in the same setting: with `CCCn1c(C(O)c2ccc(OCC)cc2)nc2ccccc21` (stereo not drawn) the figure was -25.6%; with `O=C(NCc1ccco1)/C(=C/c1cccc([N+](=O)[O-])c1)NC(=O)c1ccco1`, -3.55%. Turning to `Cc1ccc(C(=O)N2CC(=O)Nc3ccc(F)cc3C2c2ccc(F)cc2)cc1` (stereo not drawn), the “activity change, negative = inhibition” value was 40.3%. Take `Cc1ccc2sc(NNC(=O)c3ccc4c(c3)OCCO4)nc2c1C`: the Potency is 7.94 µM (active).

With `Cc1cccc(NC(=O)CSCC(=O)Nc2nnc(C3CC3)s2)c1`, the “activity change, negative = inhibition” value was -38.7%. Regarding `Cc1c(CN2CCC(n3nccc3NC(=O)CCc3ccccc3)CC2)cnn1C`, the “activity change, negative = inhibition” value is -18.5%.

For the compound `Cn1c(=O)c2c(SCC(=O)NCC3CCCO3)nc(CC(C)(C)C)nc2n(C)c1=O` (stereo not drawn), the “activity change, negative = inhibition” value was 1.36%.

Regarding `C=CCNC(=O)c1ccccc1SCc1c(C)noc1C`, the “activity change, negative = inhibition” value was -15.9%. For `CCCc1cc(=O)[nH]c(SCC(=O)Nc2sc3c(c2C#N)CCCC3)n1`, the “activity change, negative = inhibition” value is 33.4%. Still for that read-out and setting: with `CC(=O)c1ccc(N2CCN(C(=O)CCc3ccccc3)CC2)cc1` the figure was 23.9%. For `COc1cccc(C(=O)Nc2nc3ccc(S(C)(=O)=O)cc3s2)c1`, the Potency was 7.94 µM (active). `Clc1ccc2nc(-c3ccccc3)nc(C(Cl)Cl)c2c1`: the “activity change, negative = inhibition” value is 26.6%. Turning to `O=C(Cc1cccc2ccccc12)NCCC1=CCCCC1`, the activity change, negative = inhibition was 11.1% [at 10 µM]. Still for that read-out and setting: with `CCCn1nc(NS(=O)(=O)c2ccc(F)cc2)c2cc3ccccc3nc21` the figure was 5.21%; with `CC(C)(C)C(=O)Cn1c(NCCO)nc2ccccc21`, 20.4%; with `Cc1c(CC(=O)N2CCN(C(=O)C3COc4ccccc4O3)CC2)c(=O)oc2c(O)c(O)ccc12` (stereo not drawn), -17.5%. Still for that read-out and setting: then `COCCCNC(=O)/C(C#N)=C/c1c(N2CCCCCC2)nc2ccccn2c1=O`, with -0.567%. Still for that read-out and setting: with `C/C(=N\NC(=O)c1cccnc1)c1ccc(-c2ccccc2)cc1` the figure was -0.938%.

With `COc1ccc(Cl)cc1CSc1ncn[nH]1`, the “activity change, negative = inhibition” value is -20.7%.

Regarding `CCCCNC(=O)c1cn(CC)c2cc(N3CCN(C(=O)c4ccco4)CC3)c(F)cc2c1=O`, the “activity change, negative = inhibition” value is 4.18%. Still for that read-out and setting: with `CCn1ccnc1CNC(=O)CC1C(=O)NCCN1Cc1ccc(F)cc1Cl` (stereo not drawn) the figure was 8.52%; with `CC(C)(O)C#Cc1ccc(CN2CCC(CO)(CCc3ccccc3)CC2)cc1`, 1.77%; with `Cc1cc(NC(=O)c2cccc(N3C(=O)CCC3=O)c2)no1`, 0.145%. As for `Cc1cnc(C)c(N2CCN(C(=O)C3CCC(=O)N(CCc4cccc(F)c4)C3)CC2)n1` (stereo not drawn), the “activity change, negative = inhibition” value was 1.08%. Still for that read-out and setting: then `O=C(Nc1c2c(nn1-c1cccc(Cl)c1)CS(=O)(=O)C2)c1cccs1`, with -10.5%. Turning to `Cc1coc2c(O)cc3c(c12)OC1(N2CCCCC2)C(=O)NCCCC31` (stereo not drawn), the Potency is 12.6 µM (active). For `CCCC1CCC(=NNC(=S)NCCc2ccccc2)CC1` (stereo not drawn), the Potency was 5.01 µM (active).

In the case of `Cc1ccccc1C(=O)OC1OC(=O)C(Cl)=C1Nc1ccccc1` (stereo not drawn), the Potency was 11.2 µM (active). Still for that read-out and setting: with `Cc1cccc(OCCNC(=S)NC(=O)c2cccnc2)c1` the figure was 10 µM (active). Regarding `COc1ccc(NC(=O)/C(Cl)=C(/Cl)S(=O)Cc2ccc(C)cc2)cn1` (stereo not drawn), the “activity change, negative = inhibition” value was 15.4%. Same read-out and setting: then `CC(C)c1c(C(=O)N/N=C/c2ccccc2C(=O)O)nnn1-c1nonc1N`, with 0.169%.

For the compound `Cc1ccc(C(=O)NC(=S)Nc2ccc(N3CCOCC3)cc2)cc1`, the Potency is 6.31 µM (active). For `Cc1cccn2c(=O)c3cc(C(=O)NCC4CCCO4)c(=N)n(Cc4ccc(F)cc4)c3nc12` (stereo not drawn), the “activity change, negative = inhibition” value was -18%. With `CCC(=O)Nc1ccc(S(=O)(=O)Nc2c(NC)c3ccccc3oc2=O)cc1`, the “activity change, negative = inhibition” value is -2.82%.

In the case of `CC(C)[C@@H]1COC(c2cccc(C3=N[C@H](C(C)C)CO3)c2)=N1`, the “activity change, negative = inhibition” value is -41.6%. For `O=C(c1ccc(S(=O)(=O)N2CCCC2)cc1)N1CCN(c2ccccc2F)CC1`, the “activity change, negative = inhibition” value is 5.53%. Same read-out and setting: then `COc1ccc(NC(=O)NCCN2CCN(c3ccc(C)cc3)CC2)c(Cl)c1`, with 4.43%. In the case of `O=c1c2ccccc2ncn1/N=C/c1ccccc1`, the Potency was 10 µM (active). As for `Cc1cccc(OCC(=O)Nc2ccccc2F)c1`, the “activity change, negative = inhibition” value is -0.216%.

With `CSc1c(SCc2ccccc2)cnn(Cc2ccccc2)c1=O`, the Potency was 5.62 µM (active). For the compound `Cc1ccc(N(CC(=O)NCC2CCCO2)C(=O)CNS(=O)(=O)c2ccc(Cl)cc2)cc1` (stereo not drawn), the “activity change, negative = inhibition” value is 37.3%. The same measure, in the same setting: with `CCOC(=O)NN1C(=O)c2ccccc2NC1c1cccc(O)c1` (stereo not drawn) the figure was 16.3%; with `Cc1ccc(CN2CCC(n3nccc3NC(=O)CCCc3ccccc3)CC2)o1`, -40.9%. On the same count and under the same terms, with `Cc1c(NC(=O)Nc2cccc([N+](=O)[O-])c2)c(=O)n(-c2ccccc2)n1C` the figure was -4.92%; with `CCOC(=O)c1csc(CCNC(=O)c2oc3c(Cl)cc(C)cc3c2C)n1`, 13.3%; with `COc1cccc(NC(=O)COc2cc(C)cc3oc(=O)cc(C)c23)c1`, 4%. On the same count and under the same terms, then `O=C(O)C1CC=CCC1C(=O)Nc1ccccc1C(=O)N1CCN(c2ccccc2)CC1` (stereo not drawn), with 3.34%.

Consider `C/C(=N\NC(=S)NC1CCCCC1)c1ccc(C)o1`, for which the Potency was 0.631 µM (active). Turning to `C/C(=N\NC(=O)CCn1nc(C)cc1C)C(C)(C)C`, the Potency was 11.2 µM (active). On to `COCCC(=O)N1CCC(Oc2ccc(C(=O)NCc3ccon3)cc2)CC1`, for which the “activity change, negative = inhibition” value is -0.109%. For the compound `CC(=O)NCCC(=O)Nc1cc(S(=O)(=O)N2CCCCC2)ccc1Oc1cccc(C)c1`, the “activity change, negative = inhibition” value is 11%.

These data come from PubChem BioAssay AID2551 (National Center for Advancing Translational Sciences (NCATS), 2010).
